From the supplement of paper PMC6763611

Test system: Plasmodium falciparum NF54
Assay: growth inhibition relative to untreated control; higher = more inhibition
Conditions: 72 h
Outline: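 Ring-stage P. falciparum NF54 parasites at 1% hematocrit and 1% parasitemia were dispensed at 100 μL/well into dark 96-well half-area plates and given a single dose of test compound at 5 μM or 1 μM for 72 h at 37 °C. Incubation took place in minimal RPMI, either alone or supplemented with the chorismate end-products folate (2.2 μM), pABA (7.3 μM), pHBA (7.3 μM), tyrosine (111 μM), phenylalanine (90 μM) and tryptophan. Growth inhibition was determined with SYBR Green relative to untreated wells, using uninfected erythrocytes for background.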

[1] = 1 µM, MM + chorismate end-products (CM screening medium)
[2] = 5 µM, MM + chorismate end-products (CM screening medium)

Row | Compound | growth inhibition [1] [%] | growth inhibition (1 µM, minimal medium (MM)) [%] | growth inhibition [2] [%] | growth inhibition (5 µM, minimal medium (MM)) [%]
1 | CCN(CC)CCCN1CCN(C(=O)c2cccc(-c3noc(C(F)(F)F)n3)c2)CC1 | 86.3 | 84.9 | 95.3 | 87
2 | COc1ccc2nc(C)cc(OCC(=O)NCc3ccccc3)c2c1 | 25.1 | 2.13 | 21.9 | 2.43
3 | CC(=O)Oc1ccccc1C(=O)Nc1ncc([N+](=O)[O-])s1 | < 0 | 4.44 | 12 | < 0
4 | Cc1cc(C)n(-c2ccc(NC(=O)C3CCN(Cc4cnc(C)s4)CC3)cc2)n1 | 31 | 27.5 | 43.6 | 10.6
5 | CCC(C)NC(=O)c1ccc(NC(=O)C2(c3ccccc3)CCCC2)cc1 (configuration not stated) | 58 | 17.8 | 61.1 | 65.4
6 | Clc1ccc(CCNc2cc(-c3ccccc3)nc3ncnn23)cc1 | < 0 | 0.487 | 5.05 | < 0
7 | CC(C)n1ncc2c(C(=O)NCC(c3cccs3)N3CCOCC3)cc(-c3ccccc3)nc21 (configuration not stated) | 10 | 9.61 | 42.4 | 14.2
8 | O=C(Cn1ccnc1[N+](=O)[O-])NCc1ccccc1 | 20.5 | < 0 | 0.641 | < 0
9 | CC(=O)NC[C@H]1CN(c2ccc(N3CCSCC3)c(F)c2)C(=O)O1 | 21.8 | 32.5 | < 0 | < 0
10 | CCCn1c(CNc2ccccc2O)nc2ccccc21 | 11.5 | 22.8 | 12.5 | < 0
11 | CS(=O)(=O)N1CCC(Cn2nc(Cc3cccc4ccccc34)c3c(N)ncnc32)CC1 | 41.5 | < 0 | 42.7 | 17.6
12 | Cc1ccc(S(=O)(=O)Nc2ccc(CN3CCN(C(=O)c4cccc(C#N)c4)CC3)cc2)cc1 | 5.22 | 5.35 | 42.7 | < 0
13 | CCCCc1ccc(C(=O)Nc2nccc3ccccc23)nc1 | 6.6 | < 0 | 11.6 | 18.4
14 | N=C(N)c1ccc(-c2cc(-c3ccccc3)on2)cc1 | 2.89 | 5.06 | 86.7 | 71.2
15 | COc1cccc(OC)c1C(=O)Nc1ccc(Cl)c(-c2nc3ccccc3s2)c1 | 20.8 | < 0 | 22.9 | 29.8
16 | Cn1c(=O)c2c(S(C)(=O)=O)snc2n(C)c1=O | 23.6 | 5.49 | 37.3 | 23.5
17 | COc1cccn2c(C(=O)N3CCCCC3)c(C(F)(F)F)nc12 | 12.4 | 15.1 | < 0 | < 0
18 | COc1ccc(Cn2cnc3c(-c4ccco4)nc(Cl)nc32)cc1 | < 0 | 13.5 | 48.9 | 23.6
